Autofluor counter = counter-screen for toxin protease inhibitors: compound fluorescence; compound autofluorescence counterscreen, microsphere flow cytometry; hits give high values; fluorescence intensity (no concentration beside the values); hit rate 3.1% among 360,000; in the data active means fluorescence intensity above about 16000; inconclusive means no clear call, values can overlap the other calls
Anthrax LF inh2 = inhibitors of Bacillus anthracis lethal factor protease; P15917; multiplex microsphere protease cleavage assay, LF; inhibition, % at 10 µM; hit rate 0.12% among 360,000; AID 588501; further: plate controls were buffer without enzyme for full effect and enzyme alone for no effect
Target sequence (P15917 whole entry, looked up): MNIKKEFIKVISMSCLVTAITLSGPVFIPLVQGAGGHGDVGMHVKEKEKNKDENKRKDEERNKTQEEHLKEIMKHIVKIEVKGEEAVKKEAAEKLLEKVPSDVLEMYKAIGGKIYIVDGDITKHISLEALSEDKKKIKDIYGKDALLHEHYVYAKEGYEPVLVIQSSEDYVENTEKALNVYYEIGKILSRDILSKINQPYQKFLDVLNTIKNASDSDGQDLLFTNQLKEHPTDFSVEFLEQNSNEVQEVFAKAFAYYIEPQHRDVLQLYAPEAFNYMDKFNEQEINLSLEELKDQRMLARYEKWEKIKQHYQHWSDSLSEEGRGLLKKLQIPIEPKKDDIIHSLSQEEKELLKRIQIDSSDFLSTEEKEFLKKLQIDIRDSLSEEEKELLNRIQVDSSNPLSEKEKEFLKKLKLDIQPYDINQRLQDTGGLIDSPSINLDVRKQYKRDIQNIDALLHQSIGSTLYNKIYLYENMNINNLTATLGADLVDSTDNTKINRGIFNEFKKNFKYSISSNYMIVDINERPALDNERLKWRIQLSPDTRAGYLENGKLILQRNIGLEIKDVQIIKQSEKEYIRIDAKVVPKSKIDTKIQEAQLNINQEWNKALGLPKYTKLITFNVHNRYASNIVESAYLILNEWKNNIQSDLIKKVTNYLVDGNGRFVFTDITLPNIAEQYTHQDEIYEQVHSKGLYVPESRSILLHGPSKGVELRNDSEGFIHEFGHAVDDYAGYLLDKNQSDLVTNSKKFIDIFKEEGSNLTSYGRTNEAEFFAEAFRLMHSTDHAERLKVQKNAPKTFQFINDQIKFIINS
BoNT-A LC inh2 = BoNT A light chain protease inhibition. multiplex microsphere protease substrate cleavage, flow cytometry. inhibition, % at 10 µM. hit rate 0.17% among 360,000. AID 588499; further: plate controls were buffer without enzyme for full effect and enzyme alone for no effect
MazEF act = increases E. coli MazEF RNase cleavage of RNA; activation, % at 20 µM; FAM/BHQ RNA-DNA oligo cleavage fluorescence, 5 h; AID 504720; hit rate 0.32% among 350,000; P0AE70; in the data active means activation above about 50%
BoNT-F LC inh = BoNT F light chain protease inhibition. Multiplex microsphere protease cleavage assay, flow cytometry. inhibition, % at 10 µM. hit rate 0.22% among 360,000. AID 588497; in the data active means inhibition above about 35%, passing the limit was not always enough; inconclusive means no clear call, values can overlap the other calls; further: plate controls were buffer without enzyme for full effect and enzyme alone for no effect
* hit, by the source's call; ? = inconclusive; . = not tested or not shown. Most compounds without a hit are left out; they make up all but 3.7% or so of the library. Unless noted, no stated cut-off is given here; in the data, active means inhibition above about 30%; inconclusive means no clear call, values can overlap the other calls; inactive means below that.

SMILES | Autofluor counter | Anthrax LF inh2 | BoNT-A LC inh2 | MazEF act | BoNT-F LC inh
C/C(=N\NC(=O)CNC(=O)C1COc2ccccc2O1)c1ccco1 (stereo unspecified) | 4088 | -6.4 | -6.2 | 4.1 | -25.2
CNC(=O)c1nn(-c2ccc(C)cc2)ccc1=O | 2354 | -2.6 | 0.2 | 2.3 | -4.9
CC(=O)Nc1ccc(N(C(=O)c2ccco2)C(C(=O)NC2CCCC2)c2ccc(N3CCOCC3)cc2)cc1 (stereo unspecified) | 4013 | 0.3 | 0.0 | 4.7 | -7.0
CC(C)[C@H](NC(=O)NCCc1ccc(Cl)cc1)C(=O)O | 17382* | -2.8 | ? | -0.9 | -8.3
Cc1cccc(C)c1NC(=O)c1cccn(Cc2ccc3c(c2)OC(F)(F)O3)c1=O | 16867* | -13.0 | 10.0 | -1.1 | 7.0
CC[C@@H](C)[C@H](NC(=O)Cc1c(C)c2c(cc(C)c3c(C)c(C)oc32)oc1=O)C(=O)O | 3639 | -10.7 | 2.2 | 9.0 | 37.5*
CC(C)[C@H](NC(=O)OCc1ccccc1)C(=O)N[C@@H](Cc1c[nH]c2ccccc12)C(=O)O | 3458 | -5.5 | 0.0 | 0.3 | -7.3
Cc1ccc(OCC(=O)Nc2cccc(-c3nnc(-c4ccccc4)o3)c2)c(C)c1 | 21189* | -3.4 | ? | -0.7 | 2.7
O=Cc1cn(Cc2ccc(F)cc2)c2ccccc12 | 2119 | -0.9 | 0.2 | -3.5 | -2.7
O=C(Nc1ccc(NC(=O)c2cccs2)cc1)c1ccc2c(c1)OCCO2 | 4743 | -3.2 | 1.8 | -8.5 | 3.8
S=C(NCCCc1cnc[nH]1)NCCCN(Cc1ccc(Cl)cc1)c1ccc(Br)cn1 | 3678 | -0.2 | -0.3 | . | -11.1
CSc1ncnc2c1ncn2CCCN1CCN(Cc2c(C)cc(C)cc2C)CC1 | 2943 | 4.7 | -0.1 | 8.1 | -1.1
CCC(C)[C@H](NC(=O)NCc1ccco1)C(=O)OC (stereo partly specified) | 3239 | -4.9 | -4.6 | -3.7 | ?
O=C1C(Cl)=C(NC2CCCCC2)C(=O)N1Cc1ccccc1 | 4593 | -9.2 | -1.1 | -1.7 | -0.6
Cc1nnc(-c2cnn(-c3ccccc3)c2N)n1Cc1ccccc1 | 20987* | -2.8 | -1.0 | -2.4 | -1.6
COc1ccc(OC)c2c(C)cc(N3CCCN(C)CC3)nc12 | 21960* | -1.1 | -4.8 | -16.3 | -7.2
COc1ccc2ccccc2c1CN(C)Cc1ccccc1 | 3116 | -12.4 | -1.1 | -34.8 | -6.6
CC1(C)NC(=O)N(CCCOc2ccc(Br)cc2Cl)C1=O | 23298* | -3.0 | -0.7 | 2.3 | -1.9
O=C(O)CSc1ncnc2sc3c(c12)CCC3 | 19351* | -0.1 | 0.5 | 4.5 | -0.3
Cn1nc(C(F)(F)F)c(/C=N/OC(=O)c2ccccc2Cl)c1SCc1ccc(Cl)cc1 | 23366* | -3.5 | 0.8 | 9.9 | -3.6
Cc1cc(C)c(S(=O)(=O)ON2C(=O)c3ccccc3C2=O)cc1C | 23962* | -2.8 | ? | -7.4 | -0.1
COc1ccccc1OCCNC(=O)c1ccc(C)o1 | ? | 0.7 | 0.0 | -0.1 | -2.6
N#Cc1c(Cl)nsc1NC(=O)c1ccccc1 | 2125 | -1.6 | 0.0 | -4.6 | -0.5
COC(=O)c1ccc(CNC(=O)COC(=O)/C=C/c2cc(OC)c(OC)c(OC)c2)cc1 | 3751 | -1.9 | 0.0 | 6.5 | -2.8
O=S(=O)(c1ccc(NC(=S)N/N=C/c2c3ccccc3cc3ccccc23)cc1)N1CCOCC1 | 3214 | 13.8 | 32.6* | -4.0 | 1.7
SMILES | Autofluor counter | Anthrax LF inh2 | BoNT-A LC inh2 | MazEF act | BoNT-F LC inh
COC(=O)c1ccc(C(=O)OC)c(NC(=S)N2CCCC(CO)C2)c1 (stereo unspecified) | 4215 | -1.3 | 0.2 | -3.7 | -0.7
CCOC(=O)c1c(NC(=O)c2c(C(=O)O)cccc2[N+](=O)[O-])sc(C)c1C | 3326 | 1.7 | 0.9 | -5.6 | 0.7
O=C(NCc1ccco1)c1ccccc1NS(=O)(=O)c1cccs1 | 19002* | -3.7 | 3.3 | 0.1 | 3.4
O=C(COC(=O)c1ccc(Br)c(S(=O)(=O)N2CCOCC2)c1)NCCc1ccccc1 | 3493 | -1.7 | 0.2 | -18.1 | -11.4
COc1cc(-c2nnc(SCc3cc(=O)oc4cc(O)c(O)cc34)o2)cc(OC)c1OC | 21137* | -5.6 | 7.9 | 1.7 | 6.5
CC1(C)NC(=O)N(CCCCOc2ccc(Cl)cc2C=O)C1=O | 4473 | 4.5 | 0.1 | 1.9 | -3.8
O=S(=O)(c1ccccc1)N1CCN(C2CCN(Cc3ccccc3)CC2)CC1 | 4334 | 1.4 | -0.2 | -9.1 | -1.5
O=C(CS(=O)(=O)c1cn(CC(=O)N2CCCC2)c2ccccc12)Nc1ccccc1F | 5245 | -4.0 | 0.8 | -3.3 | 3.0
COc1ccc(C(=O)NCc2cccnc2)cc1S(=O)(=O)N1CCOCC1 | 21445* | 0.7 | ? | -2.9 | -4.7
COCCNC(=O)CN1C(=O)NC2(CCCc3ccccc32)C1=O (stereo unspecified) | 3088 | 1.4 | 0.1 | -0.9 | 1.0
CCCCOc1ccc(CN2CCCCC2)cc1 | 12284 | -1.7 | -1.1 | 3.1 | -8.4
CCN1CCN(C(=O)C2c3cc(OC)c(OC)cc3C(=O)N(C)C2c2ccc(SC)cc2)CC1 (stereo unspecified) | 22280* | -3.0 | ? | 7.9 | -12.3
CC(C)c1nnc(NC(=O)Cn2nc(-c3ccc4c(c3)OCCO4)ccc2=O)s1 | 17082* | -8.4 | -3.5 | -0.2 | -8.3
COCCn1c(=S)[nH]c2cc(C(=O)N3CCN(c4ccccc4OC)CC3)ccc2c1=O | 22207* | 1.2 | ? | -1.7 | -3.5
C=CCN1C(=O)/C(=C/c2ccsc2)SC1=S | 4206 | -3.8 | -1.9 | 8.3 | -5.8
Cc1ccc(NC(=O)CCC(=O)OCC(=O)c2ccc(Oc3ccc([N+](=O)[O-])cc3)cc2)c(C)c1 | 17075* | -0.7 | -1.0 | -15.9 | 0.9
Cc1ccc(C(=O)n2cc(CCN3CCS(=O)(=O)CC3)c3ccccc32)cc1 | 16475* | -3.3 | 0.5 | -0.6 | 0.9
CCOc1ccc(C(=O)N2CCN(CC(=O)N3CCCC3)CC2)cc1OCC | 3465 | -8.0 | -0.7 | 11.7 | -3.7
COc1ccc2c(CN3CCCCCCC3)cc(=O)oc2c1 | 6649 | -2.6 | 0.3 | . | 6.9
Cc1ccc(C(=O)Nc2ccc(S(=O)(=O)N3CCc4ccccc43)cc2)o1 | 23775* | -7.2 | ? | 1.2 | -2.8
COc1ccc(N(C)S(=O)(=O)c2c(C)[nH]c(=O)[nH]c2=O)c(OC)c1 | 23317* | -3.2 | 0.4 | 2.1 | -2.1
O=C(c1cccs1)N(CC1CCCO1)c1nc(-c2ccccc2)cs1 (stereo unspecified) | 23325* | -0.2 | -0.6 | 1.5 | -2.5
CCOC(=O)C1=C(C)NC(C)=C(C(=O)OCC)C1C(=O)O | 20924* | 0.7 | ? | 7.7 | -3.5
CCOC(=O)C1=C(CC)OC(N)=C(C#N)C1c1cc(OC)ccc1OC (stereo unspecified) | 21578* | 0.3 | ? | 4.2 | -8.1
CCN(CC)CCNC(=O)c1cn(CC)c2ccc(S(=O)(=O)N3CCc4ccccc4C3)cc2c1=O | 5481 | -1.6 | -0.7 | 16.2 | -4.8
O=C1/C(=C\c2ccc(-c3ccccc3Cl)o2)SC(=S)N1CC1CCCO1 (stereo unspecified) | 4106 | 59.1* | 189.2* | -8.8 | -46.2

Screening data deposited in PubChem by several laboratories.
